The values below come from PubChem BioAssay AID2158 (National Center for Advancing Translational Sciences (NCATS), 2009).

Where “and” joins values, the source holds several entries; their conditions need not be identical. Identical values can stand only once. Inconclusive results are not listed. Calls of active or inactive are those of the source. The call rests on the fitted dose curve; in most records, active means well fitted inhibition curve with a large enough effect; inconclusive means small, poorly fitted or top-dose-only effect; inactive means no such curve, though single readings can be large or run the other way.
Potency means the concentration at half of the fitted maximal effect.

Chain of Cruzipain (Trypanosoma cruzi) (P25779 123-467 limits assumed): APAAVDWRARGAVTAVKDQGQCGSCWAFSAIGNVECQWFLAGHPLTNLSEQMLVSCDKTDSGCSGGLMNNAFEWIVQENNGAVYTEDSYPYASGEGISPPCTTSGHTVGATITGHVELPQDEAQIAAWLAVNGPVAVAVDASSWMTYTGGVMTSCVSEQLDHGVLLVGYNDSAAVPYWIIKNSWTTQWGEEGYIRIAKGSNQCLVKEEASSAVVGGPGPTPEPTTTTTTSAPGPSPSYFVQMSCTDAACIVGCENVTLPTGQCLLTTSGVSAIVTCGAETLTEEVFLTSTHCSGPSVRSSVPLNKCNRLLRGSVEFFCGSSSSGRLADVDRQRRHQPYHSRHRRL

The assay has as its target Cruzipain (Trypanosoma cruzi) (UniProt P25779). Put plainly: Confirmation qHTS Assay for Inhibitors of Cruzain. Further: nearly all actives have a fitted effect of over 40% in size.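 On activity change, negative = inhibition: plate controls were uninhibited enzyme control for no effect and buffer wells lacking enzyme for full effect.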 The conditions noted are these: purified cruzain, Z-FR-AMC fluorescence, 0.01% Triton. In short, it runs like this:
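Purified cruzain, 1.5 nM, pre-incubated 15 min at room temperature with compound in 100 mM sodium acetate pH 5.5, 5 mM DTT, 0.01% Triton X-100. Then 2 uM Z-FR-AMC added; AMC fluorescence (ex 360/em 450 nm) increase over 60 s gave reaction progress.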
A general note: qHTS replaces the single test concentration by a dilution series.
Regarding `CN(C)c1ccc(-c2nn3c(-c4cc(-c5ccccc5)n[nH]4)nnc3s2)cc1`, the activity change, negative = inhibition was -5.13% (inactive). With `Cc1ccc(Nc2nc(C#N)nc(NC3CCCC3)n2)cc1`, the Potency is 0.447 µM (active).

Take `CC(C)(C)c1ccc(S(=O)(=O)c2cnc(SCC(=O)Nc3ccc(F)c(Cl)c3)[nH]c2=O)cc1`: the Potency was 3.98 µM (active). As for `CC(C)C[C@H](N)c1nnc(S(=O)(=O)Cc2cccc(F)c2)o1`, the Potency is 15.8 µM (active). Turning to `COc1ccccc1CCNC(=O)CNC(=O)Cc1cccc2ccccc12`, the activity change, negative = inhibition is 5.36% (inactive).

As to `Cc1cc(C)cc(OCCn2c(CCNC(=O)C3CCCCC3)nc3ccccc32)c1`, the Potency is 631 nM (active) and 2.24 µM (active). Take `Cc1ccc2[nH]c(=O)c(CN(Cc3ccco3)Cc3nnnn3Cc3ccco3)cc2c1`: the activity change, negative = inhibition is -6.56% (inactive).

For `N#Cc1nc(Nc2cccc(Br)c2)nc(NC2CCCC2)n1`, the Potency was 0.1 µM (active).

Regarding `CCc1ccc2[nH]c(=O)c(CN(Cc3ccccc3)Cc3nnnn3Cc3ccccc3)cc2c1`, the activity change, negative = inhibition was -20% (inactive).

Take `CC(=O)OC1(C(F)(F)F)Oc2ccccc2NC1=O` (stereo not drawn): the Potency is 2.82 µM (active). Regarding `Cc1ccc(S(=O)(=O)NCC(=O)OCC(=O)Nc2ncc(Cl)cc2Cl)cc1`, the activity change, negative = inhibition was -50.6% (inactive). Take `Cc1ccc(OCCNC(=O)CNC(=O)Cc2cccc3ccccc23)cc1`: the activity change, negative = inhibition is -1.3% (inactive). For the compound `O=C(COC(=O)CNC(=O)c1ccccc1)Nc1ccccc1Cl`, the Potency is 11.2 µM (active). Consider `CCn1cnc2c(Nc3ccc(CCC(=O)N=C(N)N)cc3)nc(C#N)nc21`, for which the Potency is 35.5 µM (active).

On to `Cn1nc(-c2cccnc2)nc2c(=O)n(C)c(=O)nc1-2`, for which the Potency was 1.12 µM (active). On the same count and under the same terms, the value for `Cc1ccc(C(=O)NCC(=O)OC(C(=O)Nc2cc(C(F)(F)F)ccc2Cl)c2ccccc2)cc1` (stereo not drawn) was 7.94 µM (active); that for `COc1ccc(Nc2nc(C#N)nc(NC3CCCC3)n2)cc1` was 0.447 µM (active). For `CC(C)(C)OC(=O)NCc1nnc(-c2cc3ccccc3[nH]2)o1`, the activity change, negative = inhibition was 0.21% (inactive).

With `CCOc1ccc(-c2csc(NC(=O)c3ccc(S(=O)(=O)N4CCc5ccccc5C4)cc3)n2)cc1`, the activity change, negative = inhibition was -11% (inactive). As for `O=C(NNC(=O)c1cc2ccccc2[nH]1)OCc1ccccc1`, the activity change, negative = inhibition is 2.31% (inactive). Consider `O=C(CNC(=O)c1ccccc1)OC(CCc1ccccc1)C(=O)Nc1cc(C(F)(F)F)ccc1Cl` (stereo not drawn), for which the Potency was 7.94 µM (active).

On to `CC(=O)NCCCc1ccc(C(=O)COC(=O)CNC(=O)c2ccc3ccccc3c2)cc1`, for which the activity change, negative = inhibition is -5.36% (inactive). Turning to `COc1ccc(C(=O)COC(=O)CNC(=O)C2CCCCC2)c(OC)c1`, the Potency was 14.1 µM (active). In the case of `CCOC(=O)CNC(=O)C1CCCCC1`, the activity change, negative = inhibition was -11.9% (inactive). For the compound `O=C(COC(=O)CNC(=O)C1CCCCC1)Nc1ccccc1Cl`, the Potency is 3.98 µM (active).

As to `N#Cc1nc(NCC(F)F)nc(Nc2cc(F)cc(F)c2)n1`, the Potency was 0.0251 µM (active).

In the case of `N#Cc1ccc(C(=O)NCC(=O)OC(C(=O)Nc2cc(C(F)(F)F)ccc2Cl)c2ccccc2)cc1` (stereo not drawn), the Potency is 12.6 µM (active).

In the case of `Cc1ccc2[nH]c(=O)c(CN(CCO)Cc3nnnn3Cc3ccco3)cc2c1`, the activity change, negative = inhibition was -3.64% (inactive). On to `CC(C)CCNC(=O)Cn1c(SCc2cccc(F)c2)nc2ccncc21`, for which the Potency was 14.1 µM (active). Still for that read-out and setting: the value for `CCC(C(=O)NC1CCCCC1)n1c(SCc2ccccc2F)nc2ccncc21` (stereo not drawn) was 4.47 µM (active); that for `CNC(=O)c1ccc2nc(-c3ccco3)c(-c3ccco3)nc2c1` was 7.08 µM (active). On to `CCc1ccc2[nH]c(=O)c(CN(Cc3ccco3)Cc3nnnn3Cc3ccco3)cc2c1`, for which the activity change, negative = inhibition is -11.7% (inactive).

For the compound `O=C(O)c1c(Sc2ccccc2)c2cc(Cl)ccc2n1Cc1ccc(Cl)cc1`, the Potency was 8.91 µM (active). As to `O=C(CNC(=O)c1ccccc1)OC(C(=O)Nc1ccc2c(c1)OCO2)c1ccccc1` (stereo not drawn), the Potency was 8.91 µM (active). On to `CC(C)NC(=O)COC(=O)CNC(=O)C1CCCCC1`, for which the Potency is 14.1 µM (active). `O=C(CNC(=O)c1cccc(Cl)c1)OC(C(=O)Nc1cc(C(F)(F)F)ccc1Cl)c1ccccc1` (stereo not drawn): the Potency was 12.6 µM (active). Take `c1ccc(CN(Cc2ccccc2)Cc2nnc(-c3cc4ccccc4[nH]3)s2)cc1`: the activity change, negative = inhibition was -2.53% (inactive).

Take `CCCCNC(=O)Cn1c(SCc2cccc(F)c2)nc2ccncc21`: the activity change, negative = inhibition is -27.5% (inactive).
